# Assay results as given in article PMC5540273 (PLoS ONE, 2017).
# Legend:
# Conditions in all cases: concentration: 1 μM,replicates: in singlicate; n = 1
# [1] = tested on: T1, NIM1
# T1 construct: gene MGC42105
# [2] = tested on: NLK
# [3] = tested on: T2, OSR1
# T2 construct: gene OXSR1
# [4] = tested on: PAK1
# [5] = tested on: PAK2
# [6] = tested on: PAK3
# [7] = tested on: PAK4
# [8] = tested on: PAK6
# [9] = tested on: PAK7
# [10] = tested on: T3, PCTK1
# T3 construct: gene CDK16
# [11] = tested on: T4, PCTK2
# T4 construct: gene CDK17
# [12] = tested on: T5, PCTK3
# T5 construct: gene CDK18
# [13] = tested on: PDGFRA
# [14] = tested on: PDGFRB
# [15] = tested on: PDPK1
# [16] = tested on: PFTAIRE2
# [17] = tested on: T6, PFTK1
# T6 construct: gene CDK14
# [18] = tested on: PHKG1
# [19] = tested on: PHKG2
# [20] = tested on: PIK3C2B
# 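Note: KINOMEscan kinase panel screen.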
Structure (SMILES),%Inh [1] [%],%Inh [2] [%],%Inh [3] [%],%Inh [4] [%],%Inh [5] [%],%Inh [6] [%],%Inh [7] [%],%Inh [8] [%],%Inh [9] [%],%Inh [10] [%],%Inh [11] [%],%Inh [12] [%],%Inh [13] [%],%Inh [14] [%],%Inh [15] [%],%Inh [16] [%],%Inh [17] [%],%Inh [18] [%],%Inh [19] [%],%Inh [20] [%]
CC(=O)c1c(-c2ccncc2)[nH]c(-c2ccncc2)c1C [GW493036],8,18,3,15,19,20,0,2,0,4,0,54,0,7,0,0,26,0,0,0
O=C(Nc1ccc(Oc2ccc3nc(NC(=O)C4CC4)cn3n2)c(F)c1)c1cccn(-c2ccccc2)c1=O,0,0,0,0,0,0,0,0,0,0,5,5,96.3,100,0,0,0,61,0,0
CCn1c(-c2nonc2N)nc2cncc(CNC3CCNCC3)c21.Cl [SB-747651],31,18,4,0,51,45,0,2,0,8,0,0,0,4,18,14,1,25,0,0
CCN1CCN(CCCC(=O)Nc2n[nH]c3nc(-c4ccc(O)cc4)c(Br)cc23)CC1 [SB-731579],3,0,0,0,33,36,61,0,7,56,40,41,39,99.4,0,11,31,0,2,0
Cl.c1ccc(Oc2ccc(Nc3ccnc4cc(-c5ccc(CN6CCNCC6)o5)ccc34)cc2)nc1 [GW567142],0,15,0,7,0,0,0,0,0,1,0,2,78,98.5,0,25,11,0,0,0
Cn1ccc2ncnc(Oc3ccc(NC(=O)Nc4cccc(C(F)(F)F)c4)c(Cl)c3)c21,0,25,0,10,17,21,15,1,1,0,0,8,98.6,100,0,3,10,0,3,0
Cc1ccc(Nc2ccnc(Nc3ccc4c(c3)CS(=O)(=O)C4)n2)cc1O.Cl [GW579362],17,97.5,46,26,29,20,0,28,56,17,35,16,92.8,100,38,15,27,0,1,4
NC(=O)c1ccc(-c2cc3ncnc(SCC(=O)O)c3s2)cc1,0,0,0,0,0,0,0,0,0,0,0,2,71,80,0,0,7,0,1,0
CN1CCN(CCNc2nc3cc(Oc4ccc(NC(=O)Nc5cc(C(F)(F)F)ccc5F)cc4)ccc3[nH]2)CC1.Cl.Cl [GW768504],0,0,0,0,30,6,10,0,0,0,0,0,84,99.6,0,37,18,0,0,14
Nc1nccc(-c2ccc3c(N)n[nH]c3c2)n1 [GSK1034945],17,33,6,18,11,7,0,0,2,0,0,10,0,17,34,15,10,5,13,0
CS(=O)c1ccc(-c2coc3ccc(-c4n[nH]c(=O)o4)cc23)cc1 (stereo not shown),7,11,83,0,36,18,4,5,19,14,2,0,10,0,0,0,4,0,6,8
COc1cccc(OC)c1C(=O)Nc1cccc(-c2nn3ccccc3c2-c2ccnc(Nc3cccc(F)c3)n2)c1 [GSK361065],0,90,0,6,10,0,10,24,0,0,0,3,0,90.2,4,2,3,1,2,0
Cc1cccc2c(-c3ccncc3)c(-c3ccc(F)cc3)nn12.Cl [GW461487],10,65,0,24,8,100,0,0,0,0,0,0,0,14,0,9,11,0,0,0
CNC(=O)c1ccccc1Nc1nc(Nc2cccc(CS(C)(=O)=O)c2)ncc1C.O=CO [GSK1520489],97.4,39,28,64,52,97.8,55,79,85,6,0,18,94,99.9,49,0,16,63,49,0
CC(=O)Nc1nc2cnc(Nc3cc(NC(=O)c4cccc(CC(C)(C)C#N)c4)ccc3C)nc2s1,23,1,41,25,25,28,8,21,2,25,47,29,99,100,39,31,14,19,0,14
COc1cc2c(Nc3ccc(NC(=O)c4ccccc4)cc3)ncnc2cc1OCCCN1CCOCC1 [GSK301329],16,7,20,0,3,30,0,5,0,3,0,28,24,55,0,10,12,0,0,0
CCCC(=O)Nc1n[nH]c2ncccc12 [SB-601436],0,0,0,0,17,0,0,0,0,0,0,0,0,0,0,14,9,0,0,0
O=C(Nc1ccccc1)c1cccc(Oc2ccc3nccn3n2)c1,1,0,0,0,0,5,0,9,0,0,0,38,66,99.3,0,0,38,15,0,0
CCOC(=O)N1CCC(n2cnc(-c3ccc(F)cc3)c2-c2ccnc(N)n2)CC1 [SB-219952],31,92.7,1,3,26,9,28,6,11,0,9,32,14,23,7,25,17,0,0,56
COc1ccc(Nc2nccc(N3CCC(NC(=O)c4cccc(C#N)c4)C3)n2)cc1 (stereo not shown) [GSK1379730],0,0,0,0,0,24,0,0,0,3,0,3,0,4,26,0,0,0,0,0
